ChEMBL document CHEMBL3988442, “University of Dundee, Small-Polar-MMV Screening Library” (2021)
Hit rate of the full screen: of about 48,000 compounds, about 13,000 (27%) showed an effect of 50% or more. The list shows a part of the results.

Each molecule was assayed on Wolbachia pipientis (assay: Anti-Wolbachia Cell-Based Screen). Details: 5 µM.
Assay type: functional
Set-up: scale not given: in the data most compounds retested in dose-response had high values

SMILES | Percent Effect
COc1ccnc(CNc2cc(C3CC3)ncn2)c1 | -5.331%
N#Cc1ccc(CN2CCN(C(=O)CCn3cncn3)CC2)cc1 | -1.452%
CCc1noc(CN(C)CCC(=O)Nc2ccc(Cl)cc2)n1 | -6.397%
CSc1ccc(CN(CCO)Cc2nccn2C)cc1 | -0.296%
Cc1ccc(OCCC(=O)NC(C)c2ccncc2)cc1 (centres undefined) | -14.45%
CN(Cc1ccc(-n2cccn2)cc1)Cc1cnc(N(C)C)nc1 | -6.821%
CN(C)CCN(C)C1CCN(C(C(=O)O)c2ccc(F)c(Cl)c2)CC1 (centres undefined) | 97.08%
COc1ccc(CNc2c(C)nn(C(C)C)c2C)cc1OC.Cl | 8.952%
COc1ccc(Oc2ncccc2NC(=O)N2CCOCC2)cc1 | 2.048%
COc1cccc(-c2noc(C3CCN(Cc4ccccc4C)C3)n2)c1.Cl (centres undefined) | 79.37%
CC(C)(C)c1coc([C@@H]2COCCN2Cc2cnc3ccccc3c2)n1 | -14.41%
CCN(CCn1cccn1)C(=O)CN1C(=O)OC[C@@H]1c1ccccc1 | -1.306%
CCc1noc(C(C)N(C)CC(=O)Nc2ccc(C)cc2)n1 (centres undefined) | 3.049%
CC(C)(C)n1ncc(NCC(O)c2ccc(F)c(F)c2)c(Cl)c1=O (centres undefined) | 100.9%
CCCC(=O)NC1CCCN(C(=O)c2ccc(C)nc2)C1 (centres undefined) | -3.666%
CCCc1ncc(CN(C)C2CCCN(CCc3ccccc3)C2)cn1 (centres undefined) | -21.26%
Cc1nccn1C1CCCN(C(=O)c2ccc3c(c2)nnn3C)C1 (centres undefined) | -0.6055%
Cc1ccc(Cc2cnc(NC(=O)C3CNC(=O)N3)s2)cc1F (centres undefined) | 1.212%
Cc1cnn(CC2CCCN2CC(=O)Nc2cc(C)on2)c1 (centres undefined) | 104.6%
Cc1noc(C)c1CN1CC[C@H]2OCC[C@@H](C(=O)NCC3CC3)[C@H]2C1.O=C(O)C(F)(F)F | -0.6103%
CCC(Cn1ccnc1)n1cnc2c(C)csc2c1=O (centres undefined) | 163.7%
COC[C@@]12CCO[C@@H]1CCN(Cc1ccccc1OC)C2.O=C(O)C(F)(F)F | -18.26%

SMILES | Percent Effect
COC(=O)c1ccc(N2CCN(C(=O)c3ccncc3)C(C)C2)cc1 (centres undefined) | -9.258%
Cn1cncc1CN1CC[C@](C)(O)[C@@H](Oc2cccc(F)c2)C1 | 104.7%
C[C@@H]1CN(C2CCN(c3ccccc3)CC2)CC[C@@]1(O)C1CCOCC1 | 103.2%
c1ccc2c(c1)nc1n2[C@@H](CNCc2nccs2)COC1 | 3.551%
COC(=O)COc1cccc(NS(=O)(=O)c2cc(C(=O)O)cs2)c1 | 15.7%
CO[C@H]1CCN(Cc2ccoc2)C[C@@H]1Cc1ccccc1.O=C(O)C(F)(F)F | 68.19%
COCc1ccccc1C(=O)NS(=O)(=O)c1ccc2c(c1)CCC(=O)N2 | -32.38%
Cc1noc([C@H]2C[C@H]3OCC[C@H]3N(Cc3ccc(F)cc3)C2)n1.O=C(O)C(F)(F)F | 9.305%
Cc1nc(C(Cc2ccsc2)NC(=O)CN2CCOCC2)sc1C (centres undefined) | 171.6%
Nc1cc(C(=O)N2C[C@H]3CC[C@@H]2CN(Cc2cccnc2)C3)ccn1 | -14.93%
CC(C)N1CCN(S(=O)(=O)c2ncn(C)c2Cl)CC1 | 22.53%
O=C(O)C(F)(F)F.c1ccc(CN2Cc3nccn3CC(Cn3cncn3)C2)nc1 (centres undefined) | 98.39%
Cc1cccc(-c2ccc(C(=O)NCC3CCCOC3)c(=O)[nH]2)c1 (centres undefined) | 108.2%
Cc1cc(N2CCN(Cc3ccsc3)C(CCO)C2)nc(N)n1 (centres undefined) | 18.89%
CC(OCC1CC1)C(=O)Nc1ccn(Cc2ccccc2)n1 (centres undefined) | -8.999%
CCOC(=O)CNC(=O)Cn1c(-c2ccoc2)nc(C)c1C | 117%
CCN(CC)c1ccc(CNC(=O)c2cnc(C)cn2)cn1 | 0.4576%
CCc1ccc(CN2CCN(c3cccc(OC)c3)C(=O)C2)nc1 | 111.5%
Cn1cc(C[C@H]2[C@H](O)CCN2C(=O)C2CCOCC2)cn1 | -4.576%
Cc1ccc(-c2nc(CNCCn3cccn3)cs2)o1 | -0.9463%
CCS(=O)(=O)NCCNc1c(C#N)cnc2c(F)cc(F)cc12 | 9.088%
COCCN1CCN(C(=O)c2ccncc2F)Cc2cccnc21 | 4.379%

SMILES | Percent Effect
O=C(O)c1ccc(-c2cscn2)cc1 | -4.979%
CCCC(=O)N1Cc2ccccc2CC2(CCN(C)C2)C1 (centres undefined) | 117.7%
O=C(N[C@@H]1CCCNC1)C1(Oc2ccc(Cl)cc2)CCNCC1 | -9.041%
CCn1c(C)nnc1SCCNC(=O)c1cccc2ccnn12 | -3.845%
CN1CCO[C@@H]2CN(C(=O)NCc3cccc(F)c3)CC[C@@H]2C1 | 89.36%
Cn1ccnc1COc1ccc(CSc2nnnn2C)cc1 | 6.685%
CNc1cc(C)nc(-c2cc(NCCO)nc3[nH]ccc23)n1 | 88.51%
Cn1cc(S(=O)(=O)NCC2CCN(C(=O)Oc3ccccc3)CC2)cn1 | -5.514%
COc1cc2nc(NCc3scnc3C)nc(N)c2cc1OC | 7.61%
Cc1cnn(CC2CCCN2Cc2coc(-c3ccccc3)n2)c1 (centres undefined) | 17.84%
CC(C)NC(=O)c1ccc2c(c1)nc1n2CCN(c2ccccc2)C1 | 20.1%
CCCc1noc(CNc2ccc(C(=O)N3CCCC3)cc2C)n1 | 101%
O=C(C1CCC1)N1CCN(Cc2ccc(F)cc2)[C@H]2CS(=O)(=O)C[C@H]21 | 11.26%
O=C1OC2(CCNCC2)CN1CC(=O)N1CCC1c1cccs1 (centres undefined) | -13.03%
COc1ccccc1[C@@H]1CN(Cc2ccncc2)C[C@H]1C(=O)O | -10.92%
CCn1nc(C)cc1C(=O)N1C[C@@H]2C[C@@H](c3nnc(C)[nH]3)O[C@@H]2C1 | 102%
CSCC(C)(O)CNC(=O)c1ccc(Br)cc1C (centres undefined) | 6.824%
CN1C(=O)[C@H]2CC[C@@H]1CN(C(=O)Nc1cccc3ccccc13)C2 | 3.863%
CN(C)CCN1C(=O)CCC12CCN(C(=O)CC1CC1)CC2 | 92.35%
O=C(Cn1nnc(-c2cc3ccccc3o2)n1)N1CCOCC1 | -8.281%
O=C(NCCC1CN(Cc2c[nH]cn2)CCO1)Nc1ccccc1 (centres undefined) | -0.1872%
Cc1nccn1C1CCCN(C(=O)c2ccc3nnc(C)n3c2)C1 (centres undefined) | 98.33%

SMILES | Percent Effect
Cc1nc(COCc2cnc3n2CCN(CC2CCC2)C3C)cs1.O=C(O)C(F)(F)F (centres undefined) | -9.854%
O=C1OC2(CCNCC2)CN1CC(=O)N1CCCC1c1ccco1 (centres undefined) | -0.7494%
Cc1cc(CN2CCN(S(C)(=O)=O)CC(C(=O)N(C)C)C2)no1 (centres undefined) | 130.4%
CN(C)CCn1c2c(ccc1=O)CCN(C(=O)c1cccs1)CC2.O=C(O)C(F)(F)F | 111.2%
CNc1nc(C(=O)N2CCCn3nc(C(=O)N4CCCC4)cc3C2)cs1 | 132.4%
CC(C)Oc1ncc(C(=O)N2CCC(NC(=O)C3CC3)CC2)cc1Cl | -2.3%
CN(Cc1cn2c(n1)CN(C(=O)N(C)C)CC2)Cc1ccco1 | 3.747%
CCC[C@@H]1CN(C(=O)c2c(F)ccc(C)c2Cl)C[C@H]1C(=O)O | 10.65%
Cc1occc1C(=O)N1CCC2(CCCN(c3ncc(F)cn3)C2)C1.O=C(O)C(F)(F)F (centres undefined) | 116.2%
Cc1cnc(N2CCC[C@@H]3CN(S(C)(=O)=O)C[C@@H]32)nc1 | 11.33%
O=C(NCc1ccco1)[C@H]1C[C@H]2OCC[C@H]2N(S(=O)(=O)C2CC2)C1 | -11.11%
NCCC(=O)N1CCC2(CC1)CN(C(=O)c1ccc(Cl)cc1)CCO2 | 94.29%
COCCN1CC2(CCC1=O)CCN(Cc1cc(F)ccc1Cl)CC2 | 8.376%
CC(=O)N1N=C(c2cccs2)OC1C(=O)NCCc1cccc(Cl)c1 (centres undefined) | 135.3%
CSCc1nc(CCNC(=O)C2CCCN(C(C)=O)C2)cs1 (centres undefined) | 1.152%
CN(Cc1ccccc1Cl)C(=O)c1cc(CN2CCC(O)CC2)on1 | -7.03%
CC(CN1CCCCCC1)NCc1nncn1C1CCCCC1 (centres undefined) | -0.3524%
CCS(=O)(=O)Nc1ccc2[nH]c(C3CCC3)nc2c1 | 5.664%
CCN(C)c1ncnc2c1CCN(Cc1ccc(OC)cc1)CC2.O=C(O)C(F)(F)F.O=C(O)C(F)(F)F | -7.101%
O=C1CCC2(CCCN(c3ncnc4[nH]cnc34)C2)CN1CCCO (centres undefined) | -3.767%
CNC(=O)C1CCN(C(=O)c2cccn2Cc2cccs2)CC1 | 0.5999%
O=C1C(NCc2ccccc2O)CCN1Cc1ccccc1 (centres undefined) | -5.18%

SMILES | Percent Effect
O=C(Cc1cccc(O)c1)NC1CCN(c2cccc(Cl)c2)C1 (centres undefined) | 1.358%
CCOc1ccccc1CNC(=O)N(CC)C(C)c1cccnc1 (centres undefined) | 2.92%
CCc1c(C)nc2ccccc2c1N1CCC(C(=O)NC)CC1 | -7.875%
CC(NCCN1CCN(C(=O)C2CCCC2)CC1)c1cnn(C)c1 (centres undefined) | 3.842%
Cc1nc(C2CCCN2Cc2nnc(Cc3ccccc3)o2)no1 (centres undefined) | -12.76%
COCCN(C)CCN1CC2(CCN(C3CCOC3)CC2)OC1=O (centres undefined) | -5.724%
Cc1nc[nH]c1C(=O)N1CCC2(CC1)CN(CCN(C)C)C(=O)O2 | 0.5324%
CCN(Cc1nccs1)Cc1cc(Cl)ccc1OC | -0.3926%
CC(C)Cc1noc(CN(C)C2CCCC2)n1 | -3.332%
O=C1CCCCCN1CCc1nc(-c2cccnn2)no1 | 101.6%
Cc1cccc(C(=O)NCc2ccc(OCCN(C)C)cc2)c1C | -6.28%
CCOC(=O)NC1CCCN(Cc2ccc(-n3cncn3)c(C)c2)C1 (centres undefined) | 8.303%
O=C(NCC1CCN(C(=O)c2ccoc2)CC1)c1ccccc1Br | -10.47%
CC(C)c1nc(/C=C/c2cnn(-c3ccccc3)c2)ncc1C(=O)O | -2.711%
O=C(O)c1csc(S(=O)(=O)N2CCN(Cc3ccc(Cl)cc3)CC2)c1 | 3.67%
CN(CC1CCCC1)C(=O)c1cn(C)nc1-c1cccnc1 | -17.59%
CCOC(=O)N1CCN(c2nc(NCCCO)c3ccccc3n2)CC1.Cl | 3.007%
CC(CNC(=O)c1cc(-n2cccn2)ccn1)Cn1ccnc1 (centres undefined) | -5.602%
CCCN(CC)C(=O)c1nc2c(n1C)CCN(Cc1ccccc1)C2 | -8.908%
CCOCC1CN(C(=O)c2cnoc2C)Cc2cn(CC3CC3)nc21 (centres undefined) | -17.44%
CCn1ccnc1CNc1nccc(-c2cn(C)nc2C)n1 | -3.456%
